{"source": "PubChem BioAssay AID602281", "about": "(The Scripps Research Institute Molecular Screening Center, 2012)", "note": "Out of some 360,000 compounds screened, about 2,900 (0.81%) were called active. Shown is part of a subset that was picked to be rich in actives. Unmarked numbers belong to inactive results.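 How the source made its calls: active means inhibition above the mean inhibition across every tested compound plus 3 SD (cut at about 22% in these data); inactive means the rest.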"}
{"target": "Perilipin-5 (Homo sapiens) + 1-acylglycerol-3-phosphate O-acyltransferase ABHD5 (Homo sapiens) (UniProt Q00G26+Q8WTS1)", "sequence (Q00G26 whole entry, looked up)": "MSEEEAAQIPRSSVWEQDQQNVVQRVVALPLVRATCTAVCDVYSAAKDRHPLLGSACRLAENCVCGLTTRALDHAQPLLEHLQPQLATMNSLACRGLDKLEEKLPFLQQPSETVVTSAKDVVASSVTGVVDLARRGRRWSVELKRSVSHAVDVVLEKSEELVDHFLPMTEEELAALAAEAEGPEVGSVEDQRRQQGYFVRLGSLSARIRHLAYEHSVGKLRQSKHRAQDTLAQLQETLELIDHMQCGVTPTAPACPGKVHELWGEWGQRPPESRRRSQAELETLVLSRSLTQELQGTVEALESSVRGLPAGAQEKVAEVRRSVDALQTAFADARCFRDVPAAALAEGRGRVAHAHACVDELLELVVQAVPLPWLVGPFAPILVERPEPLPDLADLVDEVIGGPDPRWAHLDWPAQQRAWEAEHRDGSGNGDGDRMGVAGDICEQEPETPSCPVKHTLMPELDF", "sequence (Q8WTS1 whole entry, looked up)": "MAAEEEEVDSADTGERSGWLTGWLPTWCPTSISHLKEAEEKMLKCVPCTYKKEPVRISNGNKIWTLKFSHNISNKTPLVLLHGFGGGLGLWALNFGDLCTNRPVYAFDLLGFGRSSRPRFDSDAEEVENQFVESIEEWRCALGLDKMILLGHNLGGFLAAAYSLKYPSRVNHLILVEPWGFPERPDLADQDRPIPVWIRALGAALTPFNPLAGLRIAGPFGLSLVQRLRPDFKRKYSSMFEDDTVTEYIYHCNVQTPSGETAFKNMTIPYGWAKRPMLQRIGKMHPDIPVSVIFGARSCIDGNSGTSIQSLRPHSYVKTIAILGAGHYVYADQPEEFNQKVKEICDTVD", "assay": "ABHD5-PLIN5 interaction inhibitors, primary screen, cell lysate, split luciferase complementation, luminescence (AID 602281);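 further: 0% = DMSO only wells and the 100% control is not disclosed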", "conditions": "Split G. princeps luciferase complementation, 4 h, at 4 µM, stronger effect = higher value"}
{"smiles": "Cc1cc2nc(-c3ccc(F)cc3)c(Cc3ccsc3)n2c(C)c1Br", "inhibition": "-2.1%"}
{"smiles": "CC(=O)OCCOCn1cnn2c(=O)c(Br)c(C)nc12", "inhibition": "-1.92%"}
{"smiles": "CC(C)[C@H](NC(=O)c1ccc(F)cc1)C(=O)OCC(=O)NC(=O)c1cccn1C", "inhibition": "-4.59%"}
{"smiles": "CC(C)(O)C#Cc1ccc(CN2CCC(CO)(CCc3ccccc3)CC2)cc1", "inhibition": "-5.13%"}
{"smiles": "CC1(C(=O)NCc2cccc3ccccc23)CCN1Cc1ccc(-c2ccccc2)o1", "note": "(stereo not given)", "inhibition": "40.4% (active)"}
{"smiles": "COCCN1Cc2cccc(C(=O)Nc3ccccc3OC)c2C1=O", "inhibition": "2.14%"}
{"smiles": "Cc1nn(C)c(C)c1C(C)NC(=O)c1ccc(OC2CCN(Cc3ccccn3)CC2)cc1", "note": "(stereo not given)", "inhibition": "11.1%"}
{"smiles": "CC(=O)NC1=NN(C(C)=O)C(C)(CCS(=O)(=O)c2ccc(Cl)c(Cl)c2)S1", "note": "(stereo not given)", "inhibition": "2.36%"}
{"smiles": "CCN(c1ccc2c(c1)OCO2)S(=O)(=O)c1cc(Br)cc2c1N(C(=O)C1CC1)CC2", "inhibition": "-5.83%"}
{"smiles": "CC(/C=C/c1ccccc1)=N\\NC(=O)C1CC1(C)c1ccccc1", "note": "(stereo not given)", "inhibition": "-4.04%"}
{"smiles": "COc1ccc(N(Cc2cc3ccc(C)cc3[nH]c2=O)S(=O)(=O)c2ccccc2)cc1", "inhibition": "-3.39%"}
{"smiles": "O=C(NCc1ccco1)c1cnn2c(C(F)(F)F)cc(-c3ccco3)nc12", "inhibition": "3.22%"}
{"smiles": "Cc1cccc(C=CC(=O)c2ccc(Cl)cc2)c1", "inhibition": "34.8% (active)"}
{"smiles": "O=C(CCN1CCc2ccccc2C(O)(c2ccccc2)C1)c1ccc2c(c1)OCCO2", "note": "(stereo not given)", "inhibition": "40.8% (active)"}
{"smiles": "C/C(=C\\c1ccccc1)C1NC(=O)c2c(sc3c2CCCC3)N1", "note": "(stereo not given)", "inhibition": "-8.89%"}
{"smiles": "Cc1cc2c(cc1S(=O)(=O)NCc1ccc(Cl)cc1)OCC(=O)N2", "inhibition": "5.73%"}
{"smiles": "CCc1ccc(-c2cc(C(=O)NN3CCN(C)CC3)c3ccccc3n2)cc1", "inhibition": "11.1%"}
{"smiles": "CCCCN1C(N)=NC[C@@H]1CC1CCCCC1", "inhibition": "10.6%"}
{"smiles": "Cc1[nH]c2ccccc2c1C(=O)c1cc([C@H](NC(=O)OC(C)(C)C)C(C)C)sc1N", "inhibition": "-16.6%"}
{"smiles": "CC1CCCN(CCCNC(=O)CN2C(=O)COc3ccc(S(=O)(=O)N4CCOCC4)cc32)C1", "note": "(stereo not given)", "inhibition": "-1.77%"}
{"smiles": "Cc1csc(NC(=O)NC2(C(F)(F)F)Oc3ccccc3O2)n1", "inhibition": "49.8% (active)"}
{"smiles": "CCN(CC)c1ccc(NC(=O)c2ccc(Cl)nc2)cc1", "inhibition": "-1.77%"}
{"smiles": "CCCN1CCn2c3c(c4cc(Br)ccc42)CCCC31", "note": "(stereo not given)", "inhibition": "-7.51%"}
{"smiles": "Cc1ccc(NC(=O)Cn2sc3ccccc3c2=O)cc1", "inhibition": "71.6% (active)"}
{"smiles": "Cc1cc2nc(-c3ccc(Cl)cc3)c(Cc3cccc(F)c3)n2c(C)c1Br", "inhibition": "-5.68%"}
{"smiles": "O=C(CCCN1C(=O)C(c2ccccc2)Oc2cccnc21)Nc1ccccc1Br", "note": "(stereo not given)", "inhibition": "6.82%"}
{"smiles": "O=C(NCc1ccccc1Cl)c1csc([C@@H]2O[C@H](CO)[C@@H](O)[C@H]2O)n1", "inhibition": "-7.69%"}
{"smiles": "COC(=O)Nc1ccc(S(=O)(=O)N(C)CC(F)(F)C(F)F)cc1", "inhibition": "4.74%"}
{"smiles": "CN(CC(=O)NCCc1ccccc1)S(=O)(=O)c1cnc[nH]1", "inhibition": "1.21%"}
{"smiles": "CCOc1ccc(NC(=O)CN(C)CC(=O)Nc2cccc(Cl)c2C)cc1OCC", "inhibition": "-2.27%"}
{"smiles": "COc1cccc(OC)c1CN(C)C(=O)c1cnccc1C(F)(F)F", "inhibition": "4.28%"}
{"smiles": "O=C(CCSc1ccccc1)NCCSc1ccccn1", "inhibition": "4.14%"}
{"smiles": "Cc1csc2ncc(C(=O)N(Cc3ccccc3)c3ccccn3)c(=O)n12", "inhibition": "3.35%"}
{"smiles": "CC1(Oc2cccc(F)c2)CCN(Cc2ccccc2OC(F)F)C1", "note": "(stereo not given)", "inhibition": "-9.44%"}
{"smiles": "CN1CCN(C2Cc3ccc(Cl)cc3Sc3ccc(F)cc32)CC1", "note": "(stereo not given)", "inhibition": "10.5%"}
{"smiles": "CCCC/C(C)=N/NC(=O)NC1CCCCC1", "inhibition": "-3.36%"}
{"smiles": "CC(=O)N1CSCC1C(=O)O", "note": "(stereo not given)", "inhibition": "3.52%"}
{"smiles": "CCc1cccc(NC(=O)CCCN2C(=O)C(c3ccccc3)Oc3cccnc32)c1", "note": "(stereo not given)", "inhibition": "-1.01%"}
{"smiles": "C#CCOCCOCCOCCNc1nc(N2CCN(C(=O)C([C@@H](C)O)n3cc([C@@H](N)CCCCN)nn3)CC2)nc(N2CCN(C(=O)[C@H](CCCCN)n3cc(CN)nn3)CC2)n1", "note": "(stereo not given in full)", "inhibition": "8.85%"}
{"smiles": "O=C1C=C(c2ccc(Cl)cc2)C(=O)N1Nc1ccccc1", "inhibition": "66.8% (active)"}
{"smiles": "COCCN(CCOC)c1nc(N)c2c(N)nc3c(c2c1C#N)CC(=O)N3Cc1ccc(Cl)cc1", "inhibition": "32.7% (active)"}
{"smiles": "C=CCNC(=S)/N=c1/ccccn1Cc1ccccc1", "inhibition": "-6.7%"}
{"smiles": "CCN(CC(=O)Nc1ccc(Cl)c(S(=O)(=O)N(C)C)c1)Cc1nc2ccccc2c(=O)[nH]1", "inhibition": "-4.43%"}
{"smiles": "CCC(C(=O)NC(C)(C)C)n1c(-c2ccccc2)nc2ccccc21", "note": "(stereo not given)", "inhibition": "9.54%"}
{"smiles": "Cc1cc(C)c(S(=O)(=O)N2CCOCC2)cc1C", "inhibition": "2.37%"}
{"smiles": "CCC(=O)Nc1ccc(C(=O)CSc2nnc(CNc3ccc(Cl)cc3)o2)cc1OC", "inhibition": "-15.2%"}
{"smiles": "CCSc1nc(O)c(C(c2cccc(OC)c2)c2c(O)nc(SCC)[nH]c2=O)c(=O)[nH]1", "inhibition": "-4.24%"}
{"smiles": "CCCCCCNC(=O)O[C@H]1CN(C(=O)OC(C)C)N(C(=O)OC(C)C)[C@@H]2CN(S(=O)(=O)c3ccc(C)cc3)C[C@]12O", "inhibition": "-9.24%"}
{"smiles": "Cc1cccc(NC(=O)c2cccc(C(=O)Nc3cccc(C)c3C)n2)c1C", "inhibition": "-2.21%"}
{"smiles": "Nc1cccc(OCCCCCOc2cccc(N)c2)c1", "inhibition": "68.8% (active)"}
{"smiles": "CN(C)CCOC(=O)C(c1ccccc1)C1(O)CCCC1", "note": "(stereo not given)", "inhibition": "-6.36%"}
{"smiles": "Cc1csc(NC(=O)C2CCN(S(=O)(=O)c3ccccc3)CC2)n1", "inhibition": "2.8%"}
{"smiles": "O=C(c1cccnc1)N(c1cc2sc(=O)oc2c2ccccc12)S(=O)(=O)c1ccccc1", "inhibition": "55.9% (active)"}
{"smiles": "Cc1ccccc1C(CC(=O)c1cccs1)C(C#N)C#N", "note": "(stereo not given)", "inhibition": "22.1% (active)"}
{"smiles": "COc1ccccc1C(=O)NCC(=O)OCC(=O)NNC(=O)c1ccc(Br)cc1", "inhibition": "-4.52%"}
{"smiles": "Cc1cccc(C)c1NC(=O)C(c1cccc2ccccc12)n1c(=O)c(-c2ccco2)nc2ccccc21", "note": "(stereo not given)", "inhibition": "71.4% (active)"}
{"smiles": "COC(=O)COc1ccc2c(c1C)O/C(=C\\c1ccco1)C2=O", "inhibition": "14.5%"}
{"smiles": "O=C(NC1CCCCCCC1)c1cccs1", "inhibition": "-5.96%"}
{"smiles": "COc1ccc(/C(C)=N/NC(=O)CCC(=O)Nc2ccc(Cl)cc2Cl)c(OC)c1", "inhibition": "-4.09%"}
{"smiles": "Oc1c(CN2CCOCC2)ccc(CN2CCOCC2)c1O", "inhibition": "-0.13%"}
{"smiles": "Cn1c2ccccc2c(=O)c2c(=O)n(Cc3ccco3)c(COc3ccccc3)nc21", "inhibition": "40.1% (active)"}
{"smiles": "CN(C)CCOc1cccc(Br)c1", "inhibition": "-5.46%"}
{"smiles": "COC(=O)c1ccc2nc(-c3ccc(C)cc3)c(Cc3ccc(OC)cc3C)n2c1", "inhibition": "0.21%"}
{"smiles": "CN1CCC[C@@H]1CCO[C@](C)(c1ccccc1)c1ccc(Cl)cc1", "inhibition": "24.5% (active)"}
{"smiles": "Cc1c(CN2CCC(CO)(CCOc3ccccc3)CC2)[nH]c2ccc(Cl)cc12", "inhibition": "22.5% (active)"}
{"smiles": "CC1Cc2ccccc2N1CC(=O)Nc1ccc(S(N)(=O)=O)cc1", "note": "(stereo not given)", "inhibition": "26.1% (active)"}
{"smiles": "Cc1ccc(/C=C/C(=O)OCC(=O)NCc2ccc(Cl)cc2)o1", "inhibition": "5.48%"}
{"smiles": "COc1ccc(C(=O)/C=C/c2ccc(-c3ccccc3)cc2)cc1CSCC(=O)O", "inhibition": "14.9%"}
{"smiles": "O=C1CCCC(O)=C1N=Nc1ccc2ncsc2c1", "inhibition": "-5.19%"}
{"smiles": "O=C(/C=C/c1ccccc1)c1ccccc1O", "inhibition": "22.9% (active)"}
{"smiles": "Cc1ccc(S(=O)(=O)N(C)C)cc1NC(=O)c1n[nH]c(=O)c2ccccc12", "inhibition": "5.24%"}
{"smiles": "CN(C)CCCNC(=O)/C=C/c1ccc(OCc2c(F)cccc2Cl)cc1", "inhibition": "28.6% (active)"}
{"smiles": "CCn1c(CNC(=O)c2ccc(OC)c(OC)c2)nnc1SCC(=O)Nc1ccccc1", "inhibition": "-3.29%"}
{"smiles": "CCCn1c(=O)c2[nH]c(C3CCCC3)nc2n(CCC)c1=O", "inhibition": "4.3%"}
{"smiles": "CCOC(=O)N1CCN(S(=O)(=O)c2ccc3c(c2)C(C)C(=O)N3)CC1", "note": "(stereo not given)", "inhibition": "2.99%"}
{"smiles": "O=C(NNc1c2ccccc2nc2ccccc12)c1cc2ccccc2cc1O", "inhibition": "26.3% (active)"}
{"smiles": "C/C(=N\\NC(=O)c1ccc(C)cc1)C1C(=O)c2ccccc2C1=O", "inhibition": "5.2%"}
{"smiles": "O=C(NNC(=S)Nc1ccccc1)c1cccc(S(=O)(=O)N2CCOCC2)c1", "inhibition": "-0.88%"}
{"smiles": "COC(=O)[C@@H](NC(=O)Nc1cc(Cl)ccc1C)C(C)C", "inhibition": "15.4%"}
{"smiles": "COc1ccc(CN2C(=O)C(CC(=O)NCCN3CCOCC3)CC(C(=O)N(C(C)C)C(C)C)=C2C)cc1", "note": "(stereo not given)", "inhibition": "-11%"}
{"smiles": "O=C(NCc1ccccn1)c1c(O)c2c([nH]c1=O)CCCC2", "inhibition": "3.03%"}
{"smiles": "CCOC(=O)c1nnn(CC(=O)Nc2cccc(F)c2)c1C(=O)OCC", "inhibition": "-0.66%"}
{"smiles": "Cc1ccc(C(=O)CSc2nc3ccccc3c(=O)n2N)o1", "inhibition": "-5.64%"}
{"smiles": "CN(CC1CCCN(CCc2cccc(C(F)(F)F)c2)C1)C(=O)c1ccc2nc[nH]c2c1", "note": "(stereo not given)", "inhibition": "-0.06%"}
{"smiles": "COC(C[C@H](O)CC(=O)[C@@H](C)OCc1ccccc1)OC", "inhibition": "2.47%"}
{"smiles": "C=CCNCCCCOc1ccccc1", "inhibition": "-2.87%"}
{"smiles": "CC(=O)c1ccc(NC(=O)CCc2nnc3ccc(NCc4ccco4)nn23)cc1", "inhibition": "27.9% (active)"}
{"smiles": "c1cc(-c2ccc3[nH]ccc3c2)n2ccnc2c1", "inhibition": "0.38%"}
{"smiles": "COc1ccccc1NC(=O)CSc1nnc(Cn2nnc(-c3ccccc3)n2)n1-c1ccccc1", "inhibition": "7.76%"}
{"smiles": "O=C(/C(=C/c1cccc(Cl)c1)c1nc2ccccc2[nH]1)c1ccccc1", "inhibition": "23.3% (active)"}
